Active and inactive are the calls of the source. Unless noted, the rule behind the calls is not given here.
What was measured:
[1] = compounds altering circadian rhythm period length – cell-based, LOPAC library, luminescence reporter (AID 2774); conditions: circadian reporter cells, at 7 µM, actives lie on both sides;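 note: values are relative to mean of DMSO wells on each plate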
[2] = test system: Hepatitis C virus NS3 helicase; experiment: blockers of NS3h binding to ssDNA – biochemical, fluorescence polarization, LOPAC1280 library, primary screen (AID 687035; in the data active = inhibition above about 37%); conditions: Purified HCV NS3 helicase, Cy5-dT15 ssDNA binding fluorescence polarization; stronger effect = higher value; concentration not given here
[3] = compounds altering Cy5-DNA-NS3h complex signal – biochemical, LOPAC1280, artefact control for HCV NS3 helicase inhibitor project (AID 687037); conditions: Cy5-DNA-NS3h complex fluorescence interference counterscreen
[4] = test system: Aerobactin synthetase IucA (Klebsiella pneumoniae, hypervirulent); experiment: biochemical IucA inhibition screen of LOPAC library by absorbance (AID 1346212); conditions: IucA enzyme assay, absorbance (OD) readout; stronger effect = lower value;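 tested at 8 µM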;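 note: 100% = no compound wells and 0% = no enzyme wells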
[5] = viability loss with induced miR-34 in A549 – imaging, A549 dox-inducible miR-34, nuclei and caspase counts, primary screen (AID 1347080;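 active = compounds whose cell count with miR-34 switched on is under 0.7 times the count with it off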); conditions: A549 miR-34 inducible, Hoechst nuclei count, 48 h
[6] = blockers of cellular phospholipid synthesis – cell-based, LOPAC library, screen 4, primary screen (AID 1347384); conditions: animal cells, phospholipid biosynthesis inhibition screen; at 10 µM
[7] = galactose survival enhancers in mitochondrial complex I cybrids – cell-based, galactose medium, ATP luminescence, primary screen (AID 1645843;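 active = z-score of at least 1.8 in each of two replicates, scored against plate mean and spread of sample wells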;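 note: positive z means more ATP and so rescue of galactose-driven cybrid death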); conditions: complex I mutant cybrid cells, 72 h, stronger effect = higher value
[8] = measured here: relative caspase fold change +Dox/-Dox
[9] = measured here: total cells with miR-34 induction, stronger effect = lower value
[10] = measured here: total cells without miR-34 induction

| SMILES | period change [1] | inhibition [2] | fluorescence ratio (interference) [3] | remaining activity [4] | fold change ([5]; stronger effect = lower value) | fold change [5, 8] | cell count [5, 9] | cell count [5, 10] | outcome [6] | z-score [7] |
| --- | --- | --- | --- | --- | --- | --- | --- | --- | --- | --- |
| C[C@]12CCC3C(CC[C@H]4C[C@H](O)CC[C@]34C)C1CC[C@@H]2C(=O)CO (stereo not given in full) | 0.065 h (inactive) | -2% (inactive) | 1 (inactive) | 121% (inactive) | 1.06 (inactive) | 0.876 | 10400 | 9790 | inactive | -0.26 (inactive) |
| C[N+]1(C)C2CCC1CC(OC(=O)c1c[nH]c3ccccc13)C2 (stereo not given) | -0.255 h (inactive) | 0% (inactive) | 1 (inactive) | 94.3% (inactive) | 0.939 (inactive) | 1.36 | 9240 | 9840 | inactive | 0.4 (inactive) |
| CC(=O)NBr | 0.03 h (inactive) | -1% (inactive) | 0.9 (inactive) | 100% (inactive) | 1.03 (inactive) | 2.31 | 10500 | 10100 | inactive | 0.61 (inactive) |
| CCCN(CCC)[C@@H]1CCc2ccc(O)cc2C1 | 0.12 h (inactive) | 0% (inactive) | 1.1 (inactive) | 125% (inactive) | 0.992 (inactive) | 1.38 | 9820 | 9900 | inactive | -0.195 (inactive) |
| Cn1cnc(CCN)c1 | -0.12 h (inactive) | -3% (inactive) | 1 (inactive) | 125% (inactive) | 1.08 (inactive) | 1.18 | 11400 | 10500 | inactive | 0.51 (inactive) |
| CC(Cc1ccc(OCC(=O)O)cc1)NCC(O)c1cccc(Cl)c1 (stereo not given) | -0.08 h (inactive) | -4% (inactive) | 1 (inactive) | 122% (inactive) | 1.04 (inactive) | 2.14 | 11000 | 10600 | inactive | 0.62 (inactive) |
| NCCCP(=O)(O)O | 0.005 h (inactive) | -1% (inactive) | 1 (inactive) | 111% (inactive) | 0.943 (inactive) | 2.14 | 9360 | 9930 | inactive | 0.285 (inactive) |
| COc1ccc2[nH]c3c(c2c1)CCNC3 | -0.105 h (inactive) | 1% (inactive) | 0.9 (inactive) | 108% (inactive) | 1.02 (inactive) | 0.898 | 10400 | 10200 | inactive | 0.28 (inactive) |
| Clc1cc(I)cc(Cl)c1NC1=NCCN1 | 0.11 h (inactive) | -6% (inactive) | 0.9 (inactive) | 117% (inactive) | 1.15 (inactive) | 1.05 | 11200 | 9770 | inactive | 0.175 (inactive) |
| CCCN(CCC)CCc1ccc(O)c(O)c1 | -0.225 h (inactive) | 0% (inactive) | 1 (inactive) | 95.7% (inactive) | 0.99 (inactive) | 0.931 | 10100 | 10200 | inactive | 0.465 (inactive) |
| CC(C)NP(=O)(NC(C)C)OP(=O)(NC(C)C)NC(C)C | 0.055 h (inactive) | -5% (inactive) | 1 (inactive) | 90.6% (inactive) | 0.945 (inactive) | 1.32 | 9680 | 10200 | inactive | 0.25 (inactive) |
| CCCC[N+]1(C)C2CC(OC(=O)[C@H](CO)c3ccccc3)CC1C1OC12 (stereo not given in full) | -0.065 h (inactive) | -1% (inactive) | 1 (inactive) | 117% (inactive) | 0.937 (inactive) | 1.39 | 9870 | 10500 | inactive | 0.72 (inactive) |
| Clc1ccc(N2CC3CCC(C2)N3)nn1 | -0.11 h (inactive) | -5% (inactive) | 1 (inactive) | 90.4% (inactive) | 1 (inactive) | 1.13 | 10400 | 10400 | inactive | -0.28 (inactive) |
| CC(C)Oc1cccnc1N(C)C1CCN(Cc2ccccc2)CC1 | 0.225 h (inactive) | -3% (inactive) | 1 (inactive) | 99.8% (inactive) | 0.905 (inactive) | 1.08 | 8620 | 9520 | inactive | -0.4 (inactive) |
| C[C@H](N)CN1CCc2ccc(Br)cc21 | 0.205 h (inactive) | -3% (inactive) | 1 (inactive) | 115% (inactive) | 1.19 (inactive) | 0.954 | 9010 | 7600 | inactive | -0.65 (inactive) |
| NC(N)=Nc1ccc2[nH]c3c(c2c1)C[C@@]1(O)[C@H]2Cc4ccc(O)c5c4[C@@]1(CCN2CC1CC1)[C@H]3O5 | -0.11 h (inactive) | -6% (inactive) | 0.9 (inactive) | 86.3% (inactive) | 1.08 (inactive) | 0.809 | 9750 | 9000 | inactive | -0.92 (inactive) |
